Assay [1] is described as follows: ATG_ISRE_CIS: Attagene CIS-FACTORIAL HepG2 Assay for human Interferon Regulatory Factor 1 (IRF1) binding to an Interferon-Stimulated Response Element (ISRE) (AID 2282948). The conditions noted are these: HepG2 ISRE cis-reporter (Attagene), mRNA transcription readout; actives raise or lower the signal. In a few lines:
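Multiplexed mRNA reporter readout in human liver HepG2 cells: cis-element-driven reporters transfected, compound added for 24 h, transcripts amplified, fluorescently labelled and sized by capillary electrophoresis; curve fitting bidirectional against DMSO.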

The nature of assay [2]: ATG_M_32_CIS: Attagene CIS-FACTORIAL HepG2 Assay for M32 Transcription Factor (Internal Marker) (AID 2282949).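 Note: background control marker of the multiplexed CIS panel rather than a real target.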 The conditions noted are these: HepG2 Attagene cis-factorial M32 reporter, mRNA; actives raise or lower the signal. Summed up: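 HepG2 human liver cells transiently transfected with cis-promoter-driven multiple reporter transcription units, dosed 24 h. Reporter mRNA quantified by RT-PCR, FAM-labelled primer extension, HpaI digest and capillary electrophoresis; bidirectional fit versus DMSO baseline.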

Assay [3] can be described thus: ATG_M_06_CIS: Attagene CIS-FACTORIAL HepG2 Assay for M06 Transcription Factor (Internal Marker) (AID 2282950). The note with it: HepG2 Attagene CIS-FACTORIAL M06 internal marker reporter; actives raise or lower the signal. Summed up: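 One of many multiplexed endpoints: HepG2 reporter mRNA after 24 h dosing, detected by RT-PCR and capillary electrophoresis fluorescence; gain or loss of signal analysed against DMSO.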

Assay [4] addresses Hypoxia-inducible factor 1-alpha (Homo sapiens) (UniProt Q16665). In words: ATG_HIF1a_CIS: Attagene CIS-FACTORIAL HepG2 Assay for human Hypoxia Inducible Factor 1 (HIF1A) (AID 2282951). The note with it: HepG2 Attagene cis-factorial HIF1a reporter transcription; actives raise or lower the signal. In a few lines: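 HepG2, transient cis-reporter library, 24 h dosing. RNA → RT (oligo dT) → PCR → 6-FAM primer extension → HpaI → CE. Bidirectional curve fit vs DMSO.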

Assay [5] concerns the target Hepatocyte nuclear factor 6 (Homo sapiens) (UniProt Q9UBC0). Put plainly: ATG_HNF6_CIS: Attagene CIS-FACTORIAL HepG2 Assay for human Hepatocyte Nuclear Factor 6 (HNF6) (AID 2282952). The note with it: HepG2 Attagene cis-factorial HNF6 reporter transcription; actives raise or lower the signal. Summed up:
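Endogenous factor activity read in transiently transfected HepG2 via promoter-regulated reporter transcripts. RNA harvested 24 h post-dosing, reverse-transcribed, PCR-amplified, FAM-labelled, HpaI-digested and resolved by capillary electrophoresis; fitted in both directions against DMSO.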

Assay [6] is described as follows: ATG_MRE_CIS: Attagene CIS-FACTORIAL HepG2 Assay for human Metal Responsive Element (MRE) (AID 2282954). The note with it: HepG2 MRE cis-reporter transcription, Attagene multiplex; actives raise or lower the signal. In a few lines:
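Cells were transfected with cis-promoter reporter transcription units, then dosed for 24 h. RNA was reverse-transcribed, amplified, fluorescently labelled and resolved by capillary electrophoresis, and activity was fitted in both directions relative to DMSO.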

Assay [7] concerns the target Paired box protein Pax-6 (Homo sapiens) (UniProt P26367). In words: ATG_Pax6_CIS: Attagene CIS-FACTORIAL HepG2 Assay for human Paired Box 6 (PAX6) (AID 2282956). The conditions noted are these: HepG2 CIS-FACTORIAL PAX6 reporter transcription, RNA readout; actives raise or lower the signal. In a few lines:
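Fluorescent RT-PCR products separated by capillary electrophoresis report PAX6-linked promoter mRNA in HepG2 cells 24 h post-dose. Curves fitted bidirectionally, DMSO as negative control.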

The nature of assay [8]: ATG_PXRE_CIS: Attagene CIS-FACTORIAL HepG2 Assay for human Pregnane X Receptor Element (PXRE) (AID 2282957). The note with it: HepG2 Attagene CIS-FACTORIAL PXRE reporter, mRNA; actives raise or lower the signal. Summed up: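 Reporter transcripts under endogenous PXR-responsive cis-regulation quantified from total RNA of transfected HepG2 cells 24 h post-dosing, via RT-PCR with fluorescent primer extension and capillary electrophoresis. Gain or loss of signal fitted against DMSO baseline.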

A short description of assay [9]: ATG_RORE_CIS: Attagene CIS-FACTORIAL HepG2 Assay for human RAR-related Orphan Receptor Element (RORE) (AID 2282959). The note with it: HepG2 Attagene cis-factorial RORE reporter, mRNA; actives raise or lower the signal. In a few lines: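 Multiplexed reporter assay measuring mRNA induction from a cis promoter element in transiently transfected HepG2 cells after 24 h treatment. Detection via RT-PCR and capillary electrophoresis fluorescence; DMSO serves as baseline.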

Assay [10] addresses Transcription factor Sp1 (Homo sapiens) (UniProt P08047). In words: ATG_Sp1_CIS: Attagene CIS-FACTORIAL HepG2 Assay for human Specificity Protein 1 (Sp1) (AID 2282961). The conditions noted are these: HepG2 Sp1 cis-reporter transcription, actives raise or lower the signal. Summed up:
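Measures mRNA induction of an Sp1-linked reporter in HepG2 cells 24 h post-dosing. Multiplexed reporters read by RT-PCR and capillary electrophoresis; DMSO serves as negative control and baseline.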

The nature of assay [11]: ATG_SREBP_CIS: Attagene CIS-FACTORIAL HepG2 Assay for human Sterol Regulatory Element Binding (SREBP) (AID 2282962). The conditions noted are these: HepG2 Attagene cis-factorial SREBP reporter, mRNA; actives raise or lower the signal. In a few lines:
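Endogenous factor activity is measured in HepG2 through multiplexed reporter units under cis-element control. Following a 24 h incubation, reporter transcripts are reverse-transcribed, PCR-amplified and sized by capillary electrophoresis; activity is fitted in both directions relative to DMSO.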

Assay [12] has as its target Signal transducer and activator of transcription 3 (Homo sapiens) (UniProt P40763). Put plainly: ATG_STAT3_CIS: Attagene CIS-FACTORIAL HepG2 Assay for human Signal Transducer and Activator of Transcription 3 (STAT3) (AID 2282963). The note with it: HepG2, Attagene cis-factorial STAT3 reporter transcription; actives raise or lower the signal. In a few lines: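 HepG2, MRTU-transfected, 24 h dosing. RNA → RT → PCR → FAM label → HpaI → CE. Bidirectional fit vs DMSO.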

The nature of assay [13]: ATG_TA_CIS: Attagene CIS-FACTORIAL HepG2 Assay for human TA Basal Promoter (AID 2282964). The note with it: HepG2 Attagene CIS-factorial TA basal promoter reporter; actives raise or lower the signal. In a few lines: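 Transient MRTU transfection of HepG2 preceded 24 h compound exposure. Reporter mRNA levels were then read by RT-PCR with capillary electrophoresis, and this background-control endpoint was fitted bidirectionally to DMSO.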

Assay [14] can be described thus: ATG_TCF_b_cat_CIS: Attagene CIS-FACTORIAL HepG2 Assay for human T-Cell-Factor with beta-catenin (TCF/b-cat) (AID 2282965). The note with it: HepG2 TCF/beta-catenin cis-reporter transcription, actives raise or lower the signal. Summed up: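 HepG2 cells transiently transfected with multiple cis-promoter-regulated reporter transcription units, so endogenous transcription factor activity is measured. Reporter mRNA read 24 hours after dosing by RT-PCR, fluorescent labelling and capillary electrophoresis; bidirectional fitting against DMSO.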

The nature of assay [15]: ATG_GRE_CIS: Attagene CIS-FACTORIAL HepG2 Assay for human Glucocorticoid Response Elements (GRE) (AID 2282947). The note with it: HepG2 GRE cis-reporter, Attagene multiplex mRNA; actives raise or lower the signal. Summed up:
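Cells (HepG2) bearing transfected cis-promoter reporter transcription units were treated with chemical for 24 hours. Reporter mRNA was measured via RT-PCR with capillary electrophoresis, and activity was fitted in both directions relative to DMSO.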

A short description of assay [16]: ATG_PBREM_CIS: Attagene CIS-FACTORIAL HepG2 Assay for human Phenobarbital-responsive Enhancer Module (PBREM) (AID 2282955). The note with it: HepG2 PBREM cis-reporter, Attagene multiplexed transcription; actives raise or lower the signal. Summed up:
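HepG2, transient MRTU transfection, 24 h dosing; RNA → oligo(dT) RT → PCR → 6-FAM extension → HpaI → CE. Bidirectional fit vs DMSO.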

The nature of assay [17]: ATG_Sox_CIS: Attagene CIS-FACTORIAL HepG2 Assay for human SRY-box transcription factor (SOX) (AID 2282960). The note with it: HepG2 Attagene cis-factorial SOX reporter, mRNA; actives raise or lower the signal. Summed up:
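Cells were transfected with reporter constructs under cis-regulatory promoters, then exposed to chemicals for 24 h. Reporter transcripts were quantified by fluorescence after RT-PCR and capillary electrophoresis; activity was fitted in both directions against DMSO.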

The nature of assay [18]: ATG_PPRE_CIS: Attagene CIS-FACTORIAL HepG2 Assay for human Peroxisome Proliferator-activated Response Element (PPRE) (AID 2282958). The conditions noted are these: HepG2 PPRE cis-element reporter, Attagene transcription factor profiling; actives raise or lower the signal. Summed up: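 Transcript-level reporter induction in transfected HepG2 cells after 24 h chemical exposure, quantified by fluorescence from RT-PCR products separated by capillary electrophoresis.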

The target in assay [19] is Heat shock factor protein 1 (Homo sapiens) (UniProt Q00613). In words: ATG_HSE_CIS: Attagene CIS-FACTORIAL HepG2 Assay for human Heat Shock Transcription Factor 1 (HSE) (AID 2282953). The conditions noted are these: HepG2 HSE cis-reporter, Attagene RNA transcription; actives raise or lower the signal. Summed up:
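Using HepG2 with transfected cis-driven reporter constructs, compound effects on endogenous factor activity are scored as reporter mRNA change at 24 h. Detection: RT-PCR, HpaI digestion, capillary electrophoresis; bidirectional fitting to DMSO.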

Active and inactive are the calls of the source. Rule for the calls: active = hit-call score of the fitted dose curve at least 0.9, where 1 is the maximum; inactive = score below 0.9.

Experimental findings from PubChem BioAssay (EPA / NIEHS) are described below.

Sequence of Hepatocyte nuclear factor 6 (Homo sapiens) (Q9UBC0 whole entry, looked up): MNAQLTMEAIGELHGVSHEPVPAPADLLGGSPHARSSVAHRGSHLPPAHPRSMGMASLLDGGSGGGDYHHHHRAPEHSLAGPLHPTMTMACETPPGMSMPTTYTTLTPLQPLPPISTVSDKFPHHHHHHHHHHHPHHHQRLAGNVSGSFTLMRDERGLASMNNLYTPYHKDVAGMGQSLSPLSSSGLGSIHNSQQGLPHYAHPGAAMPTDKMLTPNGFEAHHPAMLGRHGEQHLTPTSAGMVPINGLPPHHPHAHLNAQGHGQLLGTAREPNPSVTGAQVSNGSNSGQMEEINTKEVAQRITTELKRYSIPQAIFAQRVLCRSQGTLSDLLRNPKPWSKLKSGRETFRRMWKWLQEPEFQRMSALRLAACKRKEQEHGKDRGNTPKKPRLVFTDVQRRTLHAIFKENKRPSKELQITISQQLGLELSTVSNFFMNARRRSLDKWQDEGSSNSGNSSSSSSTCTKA
Sequence of Hypoxia-inducible factor 1-alpha (Homo sapiens) (Q16665 whole entry, looked up): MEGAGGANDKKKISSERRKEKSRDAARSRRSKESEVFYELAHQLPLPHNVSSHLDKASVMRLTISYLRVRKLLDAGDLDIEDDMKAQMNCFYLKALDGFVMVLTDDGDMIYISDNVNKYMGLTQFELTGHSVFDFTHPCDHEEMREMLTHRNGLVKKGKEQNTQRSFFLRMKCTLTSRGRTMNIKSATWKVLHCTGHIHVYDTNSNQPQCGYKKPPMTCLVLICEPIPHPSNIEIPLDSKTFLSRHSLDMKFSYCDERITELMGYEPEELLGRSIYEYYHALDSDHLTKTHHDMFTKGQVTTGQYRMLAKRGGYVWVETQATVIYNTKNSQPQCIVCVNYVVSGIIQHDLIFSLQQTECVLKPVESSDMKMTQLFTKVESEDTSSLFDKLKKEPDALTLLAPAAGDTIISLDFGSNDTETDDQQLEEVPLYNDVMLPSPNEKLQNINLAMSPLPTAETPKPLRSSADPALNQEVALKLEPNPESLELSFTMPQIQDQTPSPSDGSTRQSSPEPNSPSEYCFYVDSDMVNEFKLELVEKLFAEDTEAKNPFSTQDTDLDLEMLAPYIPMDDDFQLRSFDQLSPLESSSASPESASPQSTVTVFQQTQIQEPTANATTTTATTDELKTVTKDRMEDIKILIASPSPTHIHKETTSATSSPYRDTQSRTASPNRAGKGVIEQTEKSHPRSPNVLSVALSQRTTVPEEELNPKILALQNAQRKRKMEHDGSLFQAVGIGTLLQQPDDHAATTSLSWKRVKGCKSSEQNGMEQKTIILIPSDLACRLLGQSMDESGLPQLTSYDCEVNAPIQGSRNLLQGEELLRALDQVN
Sequence of Paired box protein Pax-6 (Homo sapiens) (P26367 whole entry, looked up): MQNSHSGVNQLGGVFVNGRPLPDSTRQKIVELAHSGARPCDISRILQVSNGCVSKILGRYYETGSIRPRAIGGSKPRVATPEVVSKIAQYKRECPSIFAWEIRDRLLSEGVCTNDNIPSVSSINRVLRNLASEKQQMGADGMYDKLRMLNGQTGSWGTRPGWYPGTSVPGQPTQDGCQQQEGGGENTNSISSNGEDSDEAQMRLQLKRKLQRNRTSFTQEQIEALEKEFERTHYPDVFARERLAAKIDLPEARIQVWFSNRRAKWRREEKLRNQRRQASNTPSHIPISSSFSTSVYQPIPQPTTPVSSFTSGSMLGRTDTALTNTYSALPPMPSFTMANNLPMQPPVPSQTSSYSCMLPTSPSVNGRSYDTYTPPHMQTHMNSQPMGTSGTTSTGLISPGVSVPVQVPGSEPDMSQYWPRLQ
Sequence of Signal transducer and activator of transcription 3 (Homo sapiens) (P40763 whole entry, looked up): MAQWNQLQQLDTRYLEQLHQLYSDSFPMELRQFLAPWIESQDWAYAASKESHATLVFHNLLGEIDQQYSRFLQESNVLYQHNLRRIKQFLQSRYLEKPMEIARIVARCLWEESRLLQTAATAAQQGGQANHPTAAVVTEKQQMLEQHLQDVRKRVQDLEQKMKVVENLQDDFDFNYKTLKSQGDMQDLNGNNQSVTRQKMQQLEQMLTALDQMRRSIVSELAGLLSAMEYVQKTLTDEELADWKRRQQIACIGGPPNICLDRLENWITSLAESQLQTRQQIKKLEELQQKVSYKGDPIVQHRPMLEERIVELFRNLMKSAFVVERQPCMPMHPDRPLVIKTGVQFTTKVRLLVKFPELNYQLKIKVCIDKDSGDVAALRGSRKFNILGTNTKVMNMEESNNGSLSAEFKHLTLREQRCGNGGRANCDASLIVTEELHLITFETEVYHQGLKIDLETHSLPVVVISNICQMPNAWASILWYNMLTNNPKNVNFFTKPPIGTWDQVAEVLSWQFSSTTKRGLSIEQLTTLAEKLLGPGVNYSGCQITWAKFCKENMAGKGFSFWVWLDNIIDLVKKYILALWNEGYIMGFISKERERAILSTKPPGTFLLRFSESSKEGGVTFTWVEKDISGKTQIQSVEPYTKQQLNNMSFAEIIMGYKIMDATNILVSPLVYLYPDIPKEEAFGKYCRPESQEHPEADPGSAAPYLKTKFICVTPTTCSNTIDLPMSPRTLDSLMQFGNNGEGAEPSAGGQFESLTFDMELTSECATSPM
Sequence of Transcription factor Sp1 (Homo sapiens) (P08047 whole entry, looked up): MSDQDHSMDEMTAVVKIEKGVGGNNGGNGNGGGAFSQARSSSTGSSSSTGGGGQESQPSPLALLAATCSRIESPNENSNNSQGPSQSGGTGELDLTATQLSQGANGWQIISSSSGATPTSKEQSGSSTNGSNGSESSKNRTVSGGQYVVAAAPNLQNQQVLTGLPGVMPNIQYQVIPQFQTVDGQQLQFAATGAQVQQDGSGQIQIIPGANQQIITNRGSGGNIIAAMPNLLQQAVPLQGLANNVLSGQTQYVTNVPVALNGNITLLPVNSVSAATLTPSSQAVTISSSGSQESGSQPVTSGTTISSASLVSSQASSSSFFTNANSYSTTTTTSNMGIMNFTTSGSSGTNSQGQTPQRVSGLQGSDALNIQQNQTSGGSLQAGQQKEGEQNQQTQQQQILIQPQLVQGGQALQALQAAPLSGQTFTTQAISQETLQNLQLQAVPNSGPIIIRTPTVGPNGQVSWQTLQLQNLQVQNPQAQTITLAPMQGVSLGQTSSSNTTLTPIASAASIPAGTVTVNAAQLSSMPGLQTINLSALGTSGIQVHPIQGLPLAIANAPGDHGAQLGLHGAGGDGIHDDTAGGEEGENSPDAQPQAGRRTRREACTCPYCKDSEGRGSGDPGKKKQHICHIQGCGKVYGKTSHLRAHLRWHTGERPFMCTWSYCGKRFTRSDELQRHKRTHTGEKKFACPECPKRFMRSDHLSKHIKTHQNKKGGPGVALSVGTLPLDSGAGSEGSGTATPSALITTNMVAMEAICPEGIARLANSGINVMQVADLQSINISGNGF
Sequence of Heat shock factor protein 1 (Homo sapiens) (Q00613 whole entry, looked up): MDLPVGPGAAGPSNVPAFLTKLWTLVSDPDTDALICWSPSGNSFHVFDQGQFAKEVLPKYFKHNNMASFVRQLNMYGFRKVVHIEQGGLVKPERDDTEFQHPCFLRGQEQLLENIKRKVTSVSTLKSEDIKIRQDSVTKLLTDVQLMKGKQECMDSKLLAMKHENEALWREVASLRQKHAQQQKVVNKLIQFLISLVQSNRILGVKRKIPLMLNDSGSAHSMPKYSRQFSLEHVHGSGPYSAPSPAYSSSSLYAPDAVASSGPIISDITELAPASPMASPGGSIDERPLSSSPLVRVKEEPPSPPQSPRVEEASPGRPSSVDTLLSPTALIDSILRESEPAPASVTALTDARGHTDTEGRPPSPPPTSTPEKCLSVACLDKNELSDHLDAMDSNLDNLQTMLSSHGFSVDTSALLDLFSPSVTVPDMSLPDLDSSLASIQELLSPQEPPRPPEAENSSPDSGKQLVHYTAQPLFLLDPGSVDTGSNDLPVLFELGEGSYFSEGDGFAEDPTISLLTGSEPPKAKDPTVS

For the compound `COC(=O)c1ccccc1O`, the outcome in assay [1], in [2], in assay [3], in assay [4], in assay [5] and in assay [6] was inactive. Moreover, the outcome in [7], in assay [8], in [9], in [10], in [11] and in [12] was inactive. Further, the compound was called inactive in assay [13] and in assay [14].
For the compound `CCCCCCc1ccc(O)cc1O`, the outcome in assay [15], in assay [2], in [3], in assay [5], in assay [16] and in assay [8] was inactive. Also, the call in assay [17], in assay [10], in assay [11], in assay [12] and in assay [13] was inactive. Besides, the AC50 (usually the midpoint of the concentration-response curve, whichever way the signal moves) in [1] is 55.7 µM (active); in assay [4], 50.7 µM (active); in assay [6] it was 54.1 µM (active); in [7], 51.1 µM (active); in [9], 42 µM (active); in assay [14], 47.8 µM (active).
Turning to `C=CCCCCCCCCC(=O)O`, the result in assay [15], in assay [1], in assay [2], in assay [3], in assay [4] and in [5] was inactive. Further, the outcome in [6], in [7], in [8], in [9], in [17] and in assay [10] was inactive. The compound was classed as inactive in assay [11], in assay [12], in assay [13] and in assay [14].
Turning to `CC1=CC(=O)CC(C)(C)C1`, the result in assay [15], in assay [1], in [2], in assay [3], in assay [4] and in assay [5] was inactive. In addition, the compound was called inactive in [6], in [7], in assay [18], in assay [9], in assay [17] and in assay [10]. In addition, the compound was called inactive in [11], in assay [12], in [13] and in assay [14]. Besides, in assay [8], the AC50 is 50 µM (active).
As for `O=C(O)c1cc(N=Nc2ccc(S(=O)(=O)Nc3ccccn3)cc2)ccc1O`, the result in assay [15], in assay [1], in [2], in [3], in assay [5] and in assay [6] was inactive. For the same compound, the compound was called inactive in [7], in assay [8], in assay [18], in assay [9], in [10] and in [11]. For the same compound, the compound was classed as inactive in assay [12], in assay [13] and in assay [14].
In the case of `Cn1c(=O)c2c(ncn2C)n(C)c1=O`, the compound was called inactive in [15], in assay [1], in assay [2], in assay [3], in assay [4] and in assay [5]. Also, the result in assay [6], in assay [16], in [7], in [8], in assay [9] and in assay [17] was inactive. The result in assay [10], in assay [11], in assay [12], in assay [13] and in assay [14] was inactive.
As for `Cc1ccc(S(=O)(=O)O)cc1C`, the result in assay [15], in assay [1], in assay [2], in assay [3], in assay [4] and in assay [5] was inactive. The compound was classed as inactive in [6], in assay [16], in assay [7], in assay [8], in assay [18] and in assay [17]. Moreover, the call in assay [10], in [11], in assay [12], in [13] and in [14] was inactive.
For `CC(C)CCCCCCOC(=O)c1ccc(C(=O)OCCCCCCC(C)C)c(C(=O)OCCCCCCC(C)C)c1`, the compound was classed as inactive in assay [1], in [2], in [3], in [4], in assay [5] and in assay [19]. The compound was called inactive in assay [6], in assay [16], in assay [7], in assay [8], in assay [18] and in assay [9]. Also, the compound was classed as inactive in [17], in assay [10], in [11], in assay [12], in assay [13] and in assay [14].
On to `CC[C@H]1CC[C@H](NCc2cc3c(cc2OC)[C@H]2C[C@H]2C(=O)N3C)[C@H](c2ccccc2)N1`, for which the half-maximal activity concentration (AC50) was 69 µM (active) in assay [15]; 80.9 µM (active) in [1]; 114 µM (active) in assay [6]; 4.91 µM (active) in [8]; 75.6 µM (active) in [18]; 47.5 µM (active) in assay [10]. Moreover, the AC50 in [11] was 36.6 µM (active); in [14], 100 µM (active). Besides, the call in assay [2], in assay [3], in assay [4], in [5], in assay [7] and in assay [9] was inactive. The compound was called inactive in [17], in [12] and in [13].
